Assay outcomes from PubChem BioAssay.
Sampled rows, rich in hits. Any-hit rate of the full collection: about 4%.
PAX8 reporter – lowers PAX8-driven luciferase in RMG-I cells. RMG-I TPO-luciferase reporter, SteadyGlo, 24 h. inhibition, % at 12.6 µM. 360,000 compounds, 1.2% hits. AID 652154;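 active = mean replicate inhibition at least 60% with every replicate also reaching 60%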;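 note: luciferase light reporting Pax8 driven TPO promoter activity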
Beta apoptosis – beta cell apoptosis inhibition; 300,000 compounds, 0.8% hits; protection from apoptosis, % (no concentration beside the values); INS-1E cytokine-induced death, ATP luminescence, 48 h; percent of positive-control rescue, neutral wells zero; AID 435005;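 active = Every replicate reaches about 75%, or at least half do and their mean reaches it too, limit read from the data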;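 note: higher means more ATP so stronger rescue from cytokine killing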
Gli-Sufu antag – blocks Gli-Sufu signaling in a luciferase reporter. Sufu-KO-LIGHT fibroblasts, Gli luciferase reporter luminescence. 340,000 compounds, 0.74% hits. inhibition, % at 5 µM. AID 588413;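 active = inhibition above about 55%, limit read from the data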
Mdm2 MdmX PPI – inhibitors of human Mdm2/MdmX interaction; inhibition, % at 8 µM; AID 485346; SaOS-2 split-luciferase Mdm2/MdmX complementation, luminescence; 330,000 compounds, 3% hits;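 active = inhibition of at least 50% at 8 µM in the primary screen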
Target sequence (O15151 whole entry, looked up): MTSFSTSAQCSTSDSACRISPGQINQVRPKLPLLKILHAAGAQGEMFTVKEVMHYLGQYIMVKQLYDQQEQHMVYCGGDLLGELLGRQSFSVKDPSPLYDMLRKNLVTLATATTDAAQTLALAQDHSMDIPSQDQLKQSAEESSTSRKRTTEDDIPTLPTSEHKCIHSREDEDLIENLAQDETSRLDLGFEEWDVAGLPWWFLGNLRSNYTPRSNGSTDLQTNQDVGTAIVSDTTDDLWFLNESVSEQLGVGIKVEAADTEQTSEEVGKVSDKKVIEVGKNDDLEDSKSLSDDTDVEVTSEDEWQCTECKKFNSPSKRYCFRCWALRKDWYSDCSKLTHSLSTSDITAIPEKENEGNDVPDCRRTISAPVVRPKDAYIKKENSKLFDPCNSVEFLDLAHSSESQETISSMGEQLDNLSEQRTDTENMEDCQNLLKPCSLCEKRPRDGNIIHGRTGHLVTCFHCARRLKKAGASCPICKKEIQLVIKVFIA
Target sequence (Q00987 whole entry, looked up): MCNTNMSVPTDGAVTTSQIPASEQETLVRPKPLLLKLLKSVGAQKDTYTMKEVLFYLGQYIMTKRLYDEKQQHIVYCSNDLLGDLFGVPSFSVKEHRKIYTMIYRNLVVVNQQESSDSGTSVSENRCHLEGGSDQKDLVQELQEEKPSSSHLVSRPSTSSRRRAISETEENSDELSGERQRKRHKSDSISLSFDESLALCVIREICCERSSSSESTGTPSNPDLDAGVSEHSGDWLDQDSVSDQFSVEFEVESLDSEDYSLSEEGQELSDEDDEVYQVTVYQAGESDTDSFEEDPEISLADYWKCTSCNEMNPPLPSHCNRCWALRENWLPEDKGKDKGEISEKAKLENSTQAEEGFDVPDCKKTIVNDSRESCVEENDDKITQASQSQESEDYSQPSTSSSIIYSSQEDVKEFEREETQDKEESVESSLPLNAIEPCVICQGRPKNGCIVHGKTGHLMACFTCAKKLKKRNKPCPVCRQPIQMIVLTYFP
Shn3 3UTR inh – Schnurri-3 reporter inhibition in Clone20 osteoblasts | Clone20 osteoblast Shn3 3'UTR firefly luciferase, 24 h | inhibition, % at 12.5 µM | 360,000 compounds, 0.52% hits;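 active = mean inhibition of at least 75% with every replicate also reaching 75%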
CSC inhib – blocks cancer stem cells. cancer stem cell-like cells viability, luminescence. inhibition, % at 7.5 µM. 300,000 compounds, 1.1% hits. AID 2717; in the data active = inhibition above about 75%; tested in HMLE shEcad cells
Mdm2-MdmX conf – confirmation of human Mdm2/MdmX interaction inhibitors. Mdm2-MdmX binding, luminescent assay. shares compounds with Mdm2 MdmX PPI. 10,000 compounds, 55% hits. AID 489028. inhibition, % at 8 µM; in the data active = inhibition above about 40%
Full FLuc ctr – full-length luciferase inhibition in Mdm2/MdmX counter-screen; shares compounds with Mdm2 MdmX PPI; SaOS-2 full-length luciferase counterscreen, luminescence; inhibition, % at 8 µM; 6,200 compounds, 77% hits;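 active = mean inhibition at 8 µM reaching about 37%, which flags the compound as non-specific, limit read from the data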;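 note: p53-null SaOS-2 cells with luciferase driven by a doxycycline-inducible promoter; compound on cells about two nights before reading with doxycycline added after day one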
Hits are given with their value; . = inactive; / = no result shown.

SMILES	PAX8 reporter	Beta apoptosis	Gli-Sufu antag	Mdm2 MdmX PPI	Shn3 3UTR inh	CSC inhib	others
COC(=O)[C@@H]1[C@@H](CO)[C@@H]2Cn3c(ccc(C4=CCCCC4)c3=O)[C@H]1N2Cc1ccccc1OC	.	/	/	/	/	/
COc1ccc(OC(=O)N(C)C[C@@H]2OCc3ccccc3-c3c(n(C)c4ccccc34)C(=O)N([C@H](C)CO)C[C@H]2C)cc1	.	/	/	/	/	/
COc1ccc(-c2ccc([C@@H]3[C@H]4CN(C(=O)Cc5ccccc5)CCCCN4[C@H]3CO)cc2)cc1	.	/	/	/	/	/
COc1ccc(C(c2nnnn2-c2ccc3c(c2)OCCO3)N2CCC(n3c(=O)[nH]c4ccccc43)CC2)cc1 (stereo unspecified)	.	/	/	/	.	/
COC(=O)C[C@H]1CC[C@@H]2NC[C@@H](O)COC[C@H]2O1	.	/	/	/	/	/
CC(=O)OC[C@]12CCC(C)=C[C@H]1O[C@@H]1[C@H](O)[C@@H](OC(C)=O)[C@@]2(C)[C@]12CO2	/	/	92	100	99	.	Mdm2-MdmX conf=100;Full FLuc ctr=.
CC(=O)OC1CC(OC2C(O)CC(OC3C(O)CC(OC4CCC5(C)C(CCC6C5CCC5(C)C(C7=CC(=O)OC7)CCC65O)C4)OC3C)OC2C)OC(C)C1OC1OC(CO)C(O)C(O)C1O (stereo unspecified)	102	/	.	/	.	/
CCCCn1c(=O)c(C(=O)Nc2cnccn2)c(O)c2ccccc21	/	.	.	57.2	.	.	Mdm2-MdmX conf=.;Full FLuc ctr=88.5
O=C(CCCN1CCC2(CC1)C(=O)NCN2c1ccccc1)c1ccc(F)cc1	.	.	.	63	.	.	Mdm2-MdmX conf=.
CC1OC(OC2CC(O)C3(CO)C4C(O)CC5(C)C(C6=CC(=O)OC6)CCC5(O)C4CCC3(O)C2)C(O)C(O)C1O (stereo unspecified)	/	/	.	/	.	/
COC1CC(OC2CCC3(C)C(CCC4C3CCC3(C)C(C5=CC(=O)OC5)C(OC(C)=O)CC43O)C2)OC(C)C1OC1OC(COC2OC(CO)C(O)C(O)C2O)C(O)C(O)C1O (stereo unspecified)	/	/	/	/	/	79
Fc1ccc(C[n+]2c(-c3ccccc3)cc(-c3ccccc3)cc2-c2ccccc2)cc1	88.6	128.5	.	88.5	/	.	Mdm2-MdmX conf=68.8;Full FLuc ctr=38.0
COc1ccc(-n2c(/C=C/c3ccc(O)cc3)nc3ccccc3c2=O)cc1	.	/	.	50.2	.	.	Mdm2-MdmX conf=.
O=C(Cc1ccccn1)N1CCCCN2[C@H](CO)[C@@H](c3ccc(-c4ccccc4F)cc3)[C@@H]2C1	.	/	/	/	/	/
N#CC1=C(N)Oc2c(c(=O)sc3ccccc23)C1c1cccnc1 (stereo unspecified)	.	.	.	52.1	.	.	Mdm2-MdmX conf=60.4;Full FLuc ctr=56.5
CCC1C=CC=CC[C@H](C)[C@@H](O)[C@](C)(O)C(=O)[C@@H](C)[C@H](O)[C@@H](C)C(=O)[C@H](C)[C@@H](O)[C@H](C)C=CC(=O)OC2[C@@H](C)C(CC1)OC1(CC[C@@H](C)C(C[C@H](C)O)O1)[C@@H]2C (stereo partly specified)	/	103.9	/	100.4	/	99.0	Mdm2-MdmX conf=55.8;Full FLuc ctr=49.6
COc1ccc(OC(=O)N(C)C[C@H]2OCc3ccccc3-c3c(n(C)c4ccccc34)C(=O)N([C@@H](C)CO)C[C@H]2C)cc1	.	/	/	/	/	/
COc1ccc(CN2C(=O)NC(=O)/C(=C\c3ccco3)C2=O)cc1	.	.	.	.	.	.
COC(=O)[C@H]1[C@H](CO)[C@H]2Cn3c(ccc(/C=C/c4ccccc4)c3=O)[C@@H]1N2Cc1ccccc1F	.	/	/	/	/	/
N#Cc1cccc(-c2ccc([C@@H]3[C@H](CO)N4CCCCN(C(=O)Cc5cccnc5)C[C@@H]34)cc2)c1	.	/	/	/	/	/
O=c1[nH]c(=S)[nH]c(O)c1N=Nc1ccc(S(=O)(=O)N2CCc3ccccc32)cc1	.	.	.	58.3	.	.	Mdm2-MdmX conf=.
C/C=C/c1ccc(C2[C@H]3CNC[C@@H]2N3CC2CCCCC2)cc1 (stereo partly specified)	.	/	/	/	/	/
